Only some compounds are listed: those with a hit (about 6.7% of all), similar ones and a draw of the others.
BoNT A protease: inhibitors of Botulinum neurotoxin A light chain protease. multiplex microsphere protease substrate cleavage, flow cytometry. AID 588499. inhibition, % at 10 µM. actives 0.17% (n = 360,000); also: plate controls were buffer without enzyme for full effect and enzyme alone for no effect
Anthrax LF inh2: blocks Bacillus anthracis lethal factor protease; P15917; multiplex microsphere protease cleavage assay, LF; inhibition, % at 10 µM; actives 0.12% (n = 360,000); AID 588501; also: plate controls were buffer without enzyme for full effect and enzyme alone for no effect
Target sequence (P15917 whole entry, looked up): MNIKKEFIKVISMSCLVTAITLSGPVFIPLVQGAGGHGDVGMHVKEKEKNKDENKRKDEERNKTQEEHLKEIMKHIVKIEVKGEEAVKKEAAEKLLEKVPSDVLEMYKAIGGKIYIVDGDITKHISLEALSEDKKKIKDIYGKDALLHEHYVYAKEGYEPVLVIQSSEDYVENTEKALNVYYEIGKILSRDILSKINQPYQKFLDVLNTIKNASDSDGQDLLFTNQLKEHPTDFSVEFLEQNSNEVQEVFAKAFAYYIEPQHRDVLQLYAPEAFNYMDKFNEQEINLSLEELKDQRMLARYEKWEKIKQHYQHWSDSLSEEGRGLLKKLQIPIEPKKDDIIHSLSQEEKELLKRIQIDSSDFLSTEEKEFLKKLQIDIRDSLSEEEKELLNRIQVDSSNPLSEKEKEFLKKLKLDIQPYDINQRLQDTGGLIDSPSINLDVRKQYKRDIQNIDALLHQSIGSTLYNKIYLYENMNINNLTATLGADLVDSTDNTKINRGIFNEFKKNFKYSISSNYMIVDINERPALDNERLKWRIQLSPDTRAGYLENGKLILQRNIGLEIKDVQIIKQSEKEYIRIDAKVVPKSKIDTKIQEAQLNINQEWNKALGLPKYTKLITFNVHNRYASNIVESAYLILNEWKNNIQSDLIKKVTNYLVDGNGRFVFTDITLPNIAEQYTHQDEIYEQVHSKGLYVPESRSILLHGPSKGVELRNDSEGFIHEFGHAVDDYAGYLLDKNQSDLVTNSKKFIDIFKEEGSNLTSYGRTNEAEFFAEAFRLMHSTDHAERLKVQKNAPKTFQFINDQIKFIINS
BoNT-F LC inh: inhibitors of Botulinum neurotoxin F light chain protease | Multiplex microsphere protease cleavage assay, flow cytometry | inhibition, % at 10 µM | actives 0.22% (n = 360,000) | AID 588497; in the data active = inhibition above about 35%, passing the limit was not always enough; inconclusive = no clear call, values can overlap the other calls; also: plate controls were buffer without enzyme for full effect and enzyme alone for no effect
GDH-TPI inh: inhibits GDH-TPI coupling enzymes, artifact for Mtb FBA screen. actives 1.2% (n = 360,000). AID 588335. GDH-TPI coupled enzyme counterscreen, NADH absorbance. inhibition, % at 4.8 µM; in the data active = inhibition above about 30%;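 also: 0% = DMSO wells and 100% = wells lacking the enzyme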
FBA Mtb inh: inhibits M. tuberculosis FBA enzyme. purified M. tuberculosis FBA, fluorescence read-out. inhibition, % at 1 µM. actives 2.3% (n = 360,000). AID 588726; in the data active = inhibition above about 27%;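 also: 0% = vehicle and 100% = reference inhibitor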
Autofluor counter: compound fluorescence in toxin protease inhibitor counterscreen; compound autofluorescence counterscreen, microsphere flow cytometry; stronger effect = higher value; fluorescence intensity (test concentration not listed); actives 3.1% (n = 360,000); in the data active = fluorescence intensity above about 16000; inconclusive = no clear call, values can overlap the other calls
Active calls of the source: *; ? = inconclusive; + = active, no number. Rule as the data show it, unless noted: active = inhibition above about 30%; inconclusive = no clear call, values can overlap the other calls; inactive = below that.

SMILES	BoNT A protease	Anthrax LF inh2	BoNT-F LC inh	GDH-TPI inh	FBA Mtb inh	Autofluor counter
C/C(=N\Nc1ccc([N+](=O)[O-])cc1[N+](=O)[O-])C(C)C(C)C (stereo not drawn)	-0.8	-0.7	-12.6	5.7	-6.1	4397
Cc1ccc(S(=O)(=O)N2CCCCC2C(=O)O)cc1 (stereo not drawn)	0.2	2.0	-4.1	1.9	-0.6	3393
CN(C)c1ccc(NC2=C([N+](=O)[O-])CS(=O)(=O)C2)cc1	-2.7	-3.7	-23.0	34.2*	-2.1	12044
Cc1ccc2c(c1)CCCN2C(=O)c1cccs1	-1.8	1.5	-4.2	-5.6	-3.4	20191*
Cc1cccc(Cn2c(Sc3nc(C)cs3)nc3c2c(=O)[nH]c(=O)n3C)c1	?	-2.8	3.6	-3.9	-1.7	19241*
CCN(CC)CCOc1ncnc2c1oc1ccccc12	?	0.5	5.4	6.5	0.2	19366*
Cc1ccc(-c2cc(-c3ccccc3)nc(N)c2C#N)o1	0.8	11.3	-8.5	-2.1	132.6*	3595
COc1cc(CNCCO)ccc1OCC(=O)Nc1ccc(Br)cc1	1.9	-0.8	-3.4	8.4	2.7	22933*
Cc1ccc(S(=O)(=O)N2CCOCC2)cc1NC(=O)COC(=O)CSc1ccc(Br)cc1C	2.3	2.4	2.2	1.8	-0.2	22185*
Oc1ccc(Br)cc1-c1cc(-c2ccc(Cl)cc2)n[nH]1	-0.6	-3.3	0.1	0.0	-0.7	3210
Brc1ccc(CNCc2cccs2)cc1	-0.1	-1.0	-5.4	1.1	6.8	2184
O=C(OCC(=O)N1CCc2ccccc21)c1cccc(S(=O)(=O)N2CCCc3ccccc32)c1	0.5	1.1	6.2	12.4	1.6	1991
COc1ccc(CCNC(=O)C2CCN(S(=O)(=O)c3cc(OC)ccc3OC)CC2)cc1	-0.5	0.9	-2.6	-4.1	-2.3	2811
Cc1ccc(C(=O)OCC(=O)NC2CCCc3ccccc32)o1 (stereo not drawn)	0.3	6.4	-3.1	16.9	2.9	3082
COc1ccc(Cn2c(O)c(/C=N/NC(=O)c3ccccc3)c(=O)[nH]c2=O)cc1	-1.4	1.1	-5.7	35.0*	4.1	1984
O=C(O)c1ccc(N/N=C2/CCCc3ccccc32)cc1	0.5	-4.8	-4.7	79.2*	1.8	3445
COc1cccc(C(=O)N=c2sc3c(C)ccc(OC)c3n2C)c1	-0.7	1.3	-15.9	-1.9	-2.2	6063
CCOc1cc(/C=C2\C(=O)N(c3nc(-c4ccc(Br)cc4)cs3)N=C2c2ccccc2)ccc1O	5.0	0.1	-28.5	31.4*	0.7	?
CC(C)Nc1cc(C(F)(F)F)nc(-c2ccccn2)n1	-3.8	-3.4	-5.3	-10.9	1.1	20659*
CCN(CC)CCn1c2ccccc2c2nc3ccccc3nc21	8.1	-4.6	-4.3	18.6	0.8	3644
CNc1nc(-c2ccc3c(c2)CCN3C(=O)c2ccc(F)cc2)cs1	1.1	-1.8	-4.3	6.5	6.2	2297
O=C(Nc1cccc(S(=O)(=O)N2CCCCC2)c1)c1ccc2ccccc2n1	1.6	2.6	0.6	5.9	1.2	2912
CCNc1nc(N2CCCCC2)nc(-n2nnc(C(=O)OCC)c2C)n1	?	-3.6	-3.5	-8.5	1.8	23587*
CSc1ccccc1C(=O)Nc1cccc(C)c1	?	-3.7	10.7	4.1	-1.9	17403*
Cc1ccc(/C=N/NC(=O)c2cc(-c3ccccc3)nc3ccccc23)o1	0.3	-2.2	-2.3	22.3	-0.6	5808
SMILES	BoNT A protease	Anthrax LF inh2	BoNT-F LC inh	GDH-TPI inh	FBA Mtb inh	Autofluor counter
CCOc1cccc(C=Nc2cc(C)cc(C)c2O)c1O	?	-0.6	3.9	2.5	-0.3	22996*
CCn1nnc(NC(=O)c2ccc(-c3ccc(Cl)cc3)o2)n1	-1.3	-5.8	-37.3	17.2	21.0	3127
Cc1ccc(-c2nc(C#N)c(N3CCC(C(N)=O)CC3)o2)cc1	-1.7	-2.9	-7.1	15.1	178.7*	5020
CCCn1c(SCC(=O)N2CCCc3ccccc32)nc2c1c(=O)n(C)c(=O)n2C	-1.5	-3.5	-5.4	1.2	0.2	21086*
CCCCn1c(=O)c2ccccc2c2ccccc2c1=O	0.1	-5.2	-15.5	-1.2	-0.8	4733
COc1cc(C)c(NC(=O)C(=S)N2CCCC2)cc1C	0.1	-6.4	-3.4	-2.5	-0.3	4103
CCC(=O)N1N=C(c2ccc(NS(=O)(=O)CC)cc2)CC1c1ccc(C)cc1 (stereo not drawn)	-0.1	0.5	-1.8	5.2	+	2767
NS(=O)(=O)c1cccc(NC(=O)c2cccnc2Oc2ccccc2)c1	-0.3	5.0	3.5	4.1	-1.2	5599
CC(C)(C)SCCNS(=O)(=O)c1ccc2ccccc2c1	-1.9	-4.1	-4.9	1.3	2.3	23401*
COC(=O)/C(=C1/Oc2cc(C)oc(=O)c2S1)C(F)(F)F	?	-7.5	4.6	8.6	-2.2	21329*
O=C(N/N=C/c1ccc(N2CCOCC2)cc1)c1ccc(O)cc1	1.7	-1.7	-9.2	66.2*	3.6	4050
COc1ccc(C(=O)N(CN2CCCC2=O)c2ccccc2OC)cc1OC	-1.5	0.1	-2.2	-3.2	1.9	23117*
CCn1c(CNC(=O)c2cccs2)nnc1SCC(=O)Nc1ccc(Cl)cc1	-1.7	-4.9	-4.6	0.0	-1.5	17189*
COc1ccc(OC)c(N2C(=O)NC(=O)C3(Cc4cc(C)ccc4N(C)C3)C2=O)c1 (stereo not drawn)	0.3	-1.5	1.6	7.8	2.1	16331*
Cc1ccc(NC2=C([N+](=O)[O-])CS(=O)(=O)C2)cc1	0.3	-1.2	-2.4	17.1	0.4	8101
Cc1ccc(S(=O)(=O)NCc2ccccc2)cc1	5.0	-1.4	?	6.2	-2.3	?
NS(=O)(=O)c1cccc(NC(=O)CSc2nnc(C3CC3)n2-c2ccccc2)c1	-0.5	3.1	-1.2	-3.2	1.7	4341
CCOc1ccccc1N1CC(C(=O)NNC(=O)c2ccc(F)cc2)CC1=O (stereo not drawn)	1.9	-5.1	3.3	-2.8	3.7	4505
CCOC(=O)n1c(=O)n(Cc2ccc(OC)cc2)c2ccccc21	1.2	2.2	?	2.5	-0.8	3815
O=C(NCC(c1cccs1)N1CCOCC1)c1cc(S(=O)(=O)N2CCOCC2)c(Cl)cc1Cl (stereo not drawn)	-9.6	-2.9	-13.2	0.7	-0.3	?
Cc1cc(O)c(Oc2cc(C)cc(O)c2O)c(O)c1	-0.5	-9.9	-2.8	7.8	-0.6	5674
CC(C)(C)c1ccc2c(c1)OC(C(=O)N/N=C\c1ccccn1)CO2 (stereo not drawn)	-1.1	-0.2	-10.1	8.8	-1.4	2067
O=C(/C=C/c1ccccc1Cl)NCCc1ccccc1	?	-0.2	-1.7	3.8	-3.7	21242*
